FadD28 FP inh – inhibitors of Mycobacterium tuberculosis FadD28 bisubstrate binding. FadD28 bisubstrate probe binding, fluorescence polarization. inhibition, % at 12.5 µM. hit rate 0.22% among 360,000. AID 588549; in the data active = inhibition above about 8.5%, passing the limit was not always enough
Mtb BioA inh – BioA (M. tuberculosis) enzyme inhibition | AID 602481 | inhibition, % at 9.99 µM | purified M. tuberculosis BioA enzyme, plate reader | hit rate 0.096% among 360,000; in the data active = inhibition above about 40%
GDH-TPI counter-1 – inhibits GDH-TPI coupling enzymes, artifact for Mtb FBA screen. GDH-TPI coupled enzyme counterscreen, NADH absorbance. hit rate 1.2% among 360,000. inhibition, % at 4.8 µM; in the data active = inhibition above about 30%;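 note: 0% = DMSO wells and 100% = wells lacking the enzyme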
Mtb FBA inh – inhibitors of M. tuberculosis fructose-bisphosphate aldolase. hit rate 2.3% among 360,000. P9WQA3. purified M. tuberculosis FBA, fluorescence read-out. inhibition, % at 1 µM. AID 588726;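 note: 0% = vehicle and 100% = reference inhibitor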
Target sequence (P9WQA3 whole entry, looked up): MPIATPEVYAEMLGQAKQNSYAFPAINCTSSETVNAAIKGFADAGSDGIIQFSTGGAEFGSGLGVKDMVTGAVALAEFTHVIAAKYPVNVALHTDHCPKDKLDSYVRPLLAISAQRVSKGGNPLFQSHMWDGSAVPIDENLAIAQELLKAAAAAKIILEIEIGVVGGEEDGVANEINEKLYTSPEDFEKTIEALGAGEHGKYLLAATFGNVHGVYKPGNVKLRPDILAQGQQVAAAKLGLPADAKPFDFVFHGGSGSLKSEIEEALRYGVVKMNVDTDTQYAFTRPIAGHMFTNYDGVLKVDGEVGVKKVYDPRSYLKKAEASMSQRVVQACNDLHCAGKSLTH
SARS 3CLpro inh – SARS-CoV 3CLpro protease inhibition | AID 1706 | recombinant SARS-CoV 3CLpro, quenched FRET peptide cleavage | P0C6X7 | inhibition, % at 6 µM | hit rate 0.14% among 290,000; in the data active = inhibition above about 12%
Mtb FBA confirm – Mtb FBA inhibition, confirmed; shares compounds with Mtb FBA inh; purified M. tuberculosis FBA, fluorescence read-out; inhibition, % at 1 µM; hit rate 78% among 5,600;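 note: 0% = vehicle wells and 100% = reference inhibitor wells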
GDH-TPI counter-2 – counter-screen for M. tuberculosis FBA inhibitors: GDH-TPI coupled enzyme inhibition; shares compounds with Mtb FBA inh; GDH-TPI coupled enzyme counterscreen, fluorescence; inhibition, % at 1 µM; hit rate 81% among 5,600; AID 652141; in the data active = inhibition above about 10%
GDH-TPI DR – counter-screen for M. tuberculosis FBA inhibitors: GDH-TPI dose response | shares compounds with Mtb FBA inh | GDH-TPI coupled enzyme assay, fluorescence, artifact counterscreen | IC50, µM | hit rate 79% among 170 | AID 652145; call rule not given here
Active calls of the source: *; · = no result given; + = active, no number. This is a sample that favours compounds with a hit; in the whole collection about 3.1% have one here. Cut-off read from the data, not from the text of the source, unless noted: active = inhibition above about 27%; inactive = the rest.

SMILES	FadD28 FP inh	Mtb BioA inh	GDH-TPI counter-1	Mtb FBA inh	SARS 3CLpro inh	Mtb FBA confirm	GDH-TPI counter-2	others
O=C(CCN1C(=O)c2ccccc2C1=O)NCc1ccc(F)cc1	-1	-2	1	2	5	·	·
Cc1c(OCC(=O)N2C[C@H]3C[C@@H](C2)c2cccc(=O)n2C3)ccc2c3c(c(=O)oc12)CCCC3	-1	0	17	31*	0	+	+
CCCc1cc(=O)oc2cc(C)cc(OCC(=O)NC(Cc3c[nH]c4ccc(O)cc34)C(=O)O)c12 (configuration not stated)	0	-2	0	19	0	·	·
COc1cc(/C=C\C(=O)Nc2cc(=O)n(C)c(=O)n2C)cc(OC)c1OC	-2	·	25	-3	-1	·	·
COc1cc(C2C(=O)c3ccccc3C2=O)ccc1O	-2	0	14	-2	3	·	·
C[C@@H]1CN([C@@H](C)CO)C(=O)Cc2cc(NS(=O)(=O)c3cccs3)ccc2O[C@H]1CN(C)C(=O)Nc1ccc(F)cc1	·	1	·	·	·	·	·
C[C@H]1CCCCO[C@H](CN(C)C(=O)Nc2cccc3ccccc23)[C@@H](C)CN([C@@H](C)CO)C(=O)c2cc(NC(=O)NC3CCCCC3)ccc2O1	·	-2	·	·	·	·	·
CCCCn1c(=O)nc2n(-c3ccccc3C)c3ccccc3cc-2c1=O	-2	0	7	61*	-2	+	+
C=CCC(=O)N1CCCC(CCC(=O)NCc2ccccc2F)C1 (configuration not stated)	0	·	-3	33*	-1	46*	47*
Cc1ccc(N=Cc2c(C)[nH]n(-c3ccccc3)c2=O)nc1	0	·	4	4	1	·	·
CCCc1cn(CC[C@H]2CC[C@H](NS(=O)(=O)c3ccccc3Cl)[C@@H](CO)O2)nn1	·	0	·	·	·	·	·
Cc1ccc(S(=O)(=O)N(C)C[C@H]2Oc3ccc(NS(=O)(=O)c4c(C)noc4C)cc3CC(=O)N([C@H](C)CO)C[C@H]2C)cc1	·	2	·	·	·	·	·
O=C(CNc1ccc(F)cc1)c1ccccc1	-1	·	-1	4	-3	·	·
C=C(C)COc1cc2oc(=O)c(CC(=O)N3C[C@H]4C[C@@H](C3)c3cccc(=O)n3C4)c(C)c2cc1Cl	-2	5	23	68*	2	2	-3
COCCn1cc(C(=O)NCc2ccco2)c2c3ccccc3n(C)c2c1=O	0	·	14	91*	-3	+	+
COC(=O)c1cc(OC)nc2c1c(=O)n(C)c(=O)n2C	-1	·	7	110*	-1	·	+
COc1ccc(CNCc2ccc(OC)c3ccccc23)cc1	2	0	-2	57*	-2	11	-5	GDH-TPI DR=>10
CCOC(=O)Cc1c(C)nc2c(C#N)c[nH]n2c1=O	-2	-2	9	9	-1	·	·
COc1ccc(/C=C(/NC(=O)c2cccs2)C(=O)NC(C)(C)C)cc1OC	0	-2	13	-3	-1	·	·
COc1ccc(Cc2c(-c3ccc(C)cc3)nc3c(C)cc(Br)cn23)c(C)c1	-1	0	·	-1	·	·	·
Cc1ccc(/C=N/NC(=O)c2ccc3c(c2)OCCO3)s1	-2	·	13	-5	-1	·	·
COc1cccc(NC(=O)CCc2ccccc2)c1	-2	-1	8	3	·	·	·
Cn1c(-c2cc3ccc(OC(=O)C(C)(C)C)cc3oc2=O)nc2ccccc21	-3	-2	33*	59*	0	3	-3
COc1cccc(C(=O)Oc2ccc3ccc(=O)oc3c2)c1	-1	-7	15	59*	9	154*	141*
Cc1[nH]nc2c1C(c1ccc(F)cc1)C1=C(CC(C)(C)CC1=O)N2 (configuration not stated)	-2	·	6	34*	-1	56*	43*

From PubChem BioAssay
